# BAZ2B inh: qHTS Assay for Inhibitors of BAZ2B. AlphaScreen BAZ2B-H3K14Ac peptide displacement. Potency, µM (series often up to 114 µM), for inactives: top-dose activity change, negative = inhibition, actives largely listed as inhibitors. hit rate 4.4% among 360,000; further: on the % scale 0 is the no-effect control and ±100 the full control effect; nearly all actives have a fitted effect of over 60% in size
#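 AlphaScreen displacement: compounds (up to 110uM) incubated 30 min at room temperature with a preformed 50 nM BAZ2B/50 nM biotinylated H3K14Ac peptide complex in PBS pH 7.4 with Tween-20. Donor and acceptor beads at 10 ug/mL final added, 20 min light-protected before reading.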
# G9a block: qHTS Assay for Inhibitors of Histone Lysine Methyltransferase G9a; Histone-lysine N-methyltransferase EHMT2 (Homo sapiens), Q96KQ7; G9a H3K9 monomethylation, AlphaScreen, 2 h; Potency, µM (titrated, usually from 102 µM), for inactives: top-dose activity, negative = inhibition, hits mostly inhibitors; hit rate 8.8% among 350,000; further: on the % scale 0 is the no-effect control and ±100 the full control effect; nearly all actives have a fitted effect of over 75% in size
# Target sequence (Q96KQ7 913-1193 limits assumed): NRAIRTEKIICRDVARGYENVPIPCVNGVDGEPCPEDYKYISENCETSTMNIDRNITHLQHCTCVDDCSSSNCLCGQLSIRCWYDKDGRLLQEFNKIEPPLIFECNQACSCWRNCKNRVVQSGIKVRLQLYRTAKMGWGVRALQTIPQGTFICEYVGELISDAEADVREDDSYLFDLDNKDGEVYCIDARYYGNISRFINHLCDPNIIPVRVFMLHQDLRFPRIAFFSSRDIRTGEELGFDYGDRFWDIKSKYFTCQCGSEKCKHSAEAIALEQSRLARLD
#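 Enzyme 20 nM + cpd, 15 min RT; add b-H3K9 pep 500 nM / SAM 20 uM; 2 h RT; anti-H3K9me1 Ab 0.5 ug/mL + SA donor / anti-rabbit acceptor beads 20 ug/mL each, 10 min; AlphaScreen read.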
# HP1b chromo inh: HTS for Inhibitors of HP1-beta Chromodomain Interactions with Methylated Histone Tails | Chromobox protein homolog 1 (Homo sapiens), P83916 | AlphaScreen HP1-beta / biotin-H3K9me3 peptide binding | Potency, µM (titrated, usually from 114 µM), without a hit: at the highest dose activity change, negative = inhibition, hits mostly inhibitors | hit rate 0.56% among 390,000 | AID 540317, 2011; further: nearly all actives have a fitted effect of over 70% in size
# Target sequence (P83916 whole entry, looked up): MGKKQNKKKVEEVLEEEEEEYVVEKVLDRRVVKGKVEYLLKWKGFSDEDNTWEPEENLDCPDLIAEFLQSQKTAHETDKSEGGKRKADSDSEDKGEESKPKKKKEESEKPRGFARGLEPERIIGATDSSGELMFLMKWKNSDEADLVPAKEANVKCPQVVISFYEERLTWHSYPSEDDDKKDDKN
#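 Compound inhibition of the preformed complex between 50 nM HP1-beta and 50 nM biotinylated H3K9me3 peptide was read by AlphaScreen. Buffer was PBS pH 7.4 with 0.01% Tween-20. Incubations ran 30 min at room temperature, with 10 ug/mL donor/acceptor beads.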
# Sfp inh: qHTS Assay for Inhibitors of Bacillus subtilis Sfp phosphopantetheinyl transferase (PPTase) | 4'-phosphopantetheinyl transferase ffp (Bacillus subtilis), Q9F4F7 | Biochemical Sfp PPTase activity, qHTS | Potency, µM, inactives show largest response in the series, negative = inhibition, actives largely listed as inhibitors | hit rate 3.5% among 310,000;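 further: the enzyme is Sfp with the accession as filed and its product quenches rhodamine fluorescence; 0% = enzyme reaction without inhibitor and -100% = no enzyme wells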
#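 After 15 min at room temperature with compound, 15 nM Sfp received 5 uM rhodamine-CoA plus 12.5 uM BHQ-2-ybbR (50 mM Hepes pH 7.6, 10 mM MgCl2). Rate came from the fluorescence difference over 30 min, ex 525/em 598 nm.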
# JMJD2A Tudor inh: qHTS Assay for Inhibitors of JMJD2A-Tudor Domain; Lysine-specific demethylase 4A (Homo sapiens), O75164; AlphaScreen JMJD2A-Tudor / H3K4me3 peptide binding; Potency, µM (titrated, usually from 114 µM), for the others: at the highest dose activity change, negative = inhibition, hits mostly inhibitors; hit rate 4.4% among 390,000; further: on the % scale 0 is the no-effect control and ±100 the full control effect; nearly all actives have a fitted effect of over 50% in size
# The depositor's hits bear a star; ? = inconclusive; · = no result given; [ ] = dose if it differs, or a comment. An excerpt weighted towards active compounds, which were near 12% of everything screened. The call rests on the fitted dose curve; in most records, active means well fitted curve in the direction sought with a large enough effect; inconclusive means small, poorly fitted or top-dose-only effect, or another doubt; inactive means no such curve, though single readings can be large; an effect the other way counts as inactive or inconclusive. Potency means the concentration at half of the fitted maximal effect.
SMILES,BAZ2B inh,G9a block,HP1b chromo inh,Sfp inh,JMJD2A Tudor inh
COCCOC(=O)c1[nH]c2c(c1C)C(=O)CC(c1ccc(F)cc1)C2 (centres undefined),4.5%,13.6%,39.7%,7.1%,-25.0%
Cc1cc(NC(=O)CS(=O)(=O)c2cn(Cc3ccc(F)cc3)c3ccccc23)no1,4.3%,-10.1%,32.4%,7.4%,-4.2%
N#Cc1nc(COc2ccccc2Cl)oc1NCc1ccc(F)cc1,?,44.7µM*,4.1%,17.5%,?
O=[N+]([O-])c1ccc(CNc2cccc(Cl)c2)s1,?,44.7µM*,-10.7%,-2.0%,?
COc1ccc(C(=O)Nc2nncs2)cc1S(=O)(=O)N1CC(c2ccccc2)CC1=O (centres undefined),3.9%,50.1µM*,54.7%,-14.5%,-13.4%
COc1ccc(OCC(O)CN2CCN(CC(O)COc3ccc(OC)cc3)CC2)cc1 (centres undefined),-4.7%,-10.8%,16.2%,8.7%,-17.3%
CC(C)CC(=O)N1CCN(Cc2ccc(Br)cc2)CC1,-32.2%,31.6µM*,?,-13.4%,20µM*
Cc1cccc(Cn2c(SCc3ccc(C(=O)NC4CCCC4)cc3)nc3cccnc32)c1,-12.3%,-31.9%[59 µM],21.3%,·,-23.1%
CC1CCc2[nH]c3ccc(C(=O)N(C)CC(=O)Nc4ccccc4Cl)cc3c2C1 (centres undefined),?,50.1µM*,-36.8%,·,?
NS(=O)(=O)c1ccc(NC(=O)CSC2CCCCC2)cc1,-0.5%,?,-18.0%,13.3%,28.2µM*
Cc1n[nH]c(=O)c2c(NC(=O)COC(=O)Cc3c(F)cccc3Cl)oc(C)c12,-3.2%,25.1µM*,39.6%,·,-7.6%
Cc1ccc(N2CCN(c3ccc(C)cc3)C2c2cccnc2)cc1,35.5µM*,-20.1%[12.7 µM],?,-3.9%,39.8µM*
CCOc1ccc2nc(N3C(=O)CNC3=S)sc2c1,-21.1%,8.1%,31.8%,-12.8%,-14.7%
O=C(CCS(=O)(=O)c1cc(Br)cc2c1N(C(=O)C1CC1)CC2)N1CCN(c2ccccc2)CC1,-0.2%,-22.1%[59 µM],19.3%,·,-6.8%
COC(=O)C1=C(C(=O)OC)C(c2ccccc2O)c2sc(=O)[nH]c2S1 (centres undefined),?,10µM*,9.6%,8.91µM*,-15.3%
CCCCc1cc(=O)oc2cc(C)c(CN3CCCC3)c(O)c12,44.7µM*,-49.0%[12.7 µM],-11.2%,-19.0%,50.1µM*
O=C(Nc1ccccc1)c1ccc2c(O)c(S(=O)(=O)c3ccc(Cl)cc3)c(=O)[nH]c2c1,?,-48.2%[59 µM],6.8%,·,-31.9%
CCc1cc(C(=O)Nc2cnn(Cc3ccccc3C)c2)no1,1.0%,?,31.4%,·,-5.8%
Cc1ccc(OCc2cc(=O)n3c(-c4ccccc4)csc3n2)cc1,5.4%,4.7%[59 µM],29.1%,·,?
CCCCS(=O)CC(COc1ccc(Cl)cc1)OC(=O)c1ccccc1 (centres undefined),26.5%,50.1µM*,88.5%,-25.2%,33.1%
CC(=O)N1CCc2cc(Br)cc(S(=O)(=O)N3CCN(c4cccc(C(F)(F)F)c4)CC3)c21,0.8%,-18.5%[59 µM],34.7%,·,-9.2%
CC1CCCC(C)N1NC(=S)Nc1ccc(OC(F)F)cc1 (centres undefined),17.9%,4.9%[59 µM],27.7%,0.4%,-18.9%
O=c1[nH]c2ccc(NC(=S)NCCc3ccccc3)cc2[nH]1,-5.6%,17.2%[59 µM],34.0%,-41.1%,-13.7%
Cc1cccc(N(C(=O)CNC(=O)c2ccco2)C(C(=O)NC2CCCC2)c2cccnc2)c1C (centres undefined),-5.0%,-3.1%,36.5%,17.8%,-11.6%
COc1ccc(OCC(=O)NNC(=S)NC(=O)C2CC2)cc1,-1.4%,20µM*,24.0%,15.7%,-17.9%
SMILES,BAZ2B inh,G9a block,HP1b chromo inh,Sfp inh,JMJD2A Tudor inh
COc1cc(-c2ncc3ccccn23)cc(OC)c1OC,44.7µM*,25.1µM*,50.1µM*,50.1µM*,11.2µM*
O=c1cc(CO)oc(C(Nc2ccccn2)c2ccc(C(F)(F)F)cc2)c1O (centres undefined),-7.3%,1.58µM*,-16.9%,?,-17.1%
Cc1[nH]n(-c2ccccc2)c(=O)c1/C=N/n1c(C)nc2ccccc2c1=O,1.0%,3.16µM*,33.3%,-19.4%,-11.5%[57.1 µM]
Cc1ccc(CNC(=O)CCCN2C(=O)COc3ccc(C)cc32)cc1,2.7%,4.3%[59 µM],41.6%,·,-11.9%
CC(C)(C)C1CCc2c(sc(NC(=O)c3noc4c3CCCC4)c2C#N)C1 (centres undefined),-0.6%,7.08µM*,-4.9%,·,-2.4%
COc1cc(C(CC(=O)N2CCCC2)c2c(OC)cc(OC)c3c(-c4ccccc4)cc(=O)oc23)cc(OC)c1OC (centres undefined),50.1µM*,7.3%[12.7 µM],-13.0%,-24.6%,56.2µM*
COC(=O)c1ccc(C(NC(=O)OCc2ccccc2)/C(F)=C/[C@@H](C)C(=O)NCCN2CCOCC2)cc1 (some centres undefined),·,·,·,-2.4%,·
COc1ccc(CNC(=O)CC2N=C3c4ccccc4N=C(SCC(=O)Nc4ccc(C(C)C)cc4)N3C2=O)cc1 (centres undefined),-15.4%,-6.8%[59 µM],17.1%,·,-29.3%
COc1ccc(Cl)cc1NC(=O)N1CCC(CN2CCCCCC2)CC1,-15.5%,?,16.0%,·,-9.2%
COc1ccc2[nH]c(C(=O)N3CCCN(Cc4ccc(F)cc4)CC3)cc2c1,-32.3%,50.1µM*,-28.6%,20.7%,?
CC(C)(C)c1ccc(C(=O)NC(=S)Nc2nc3c(s2)CCCC3)cc1,-31.3%,-1.4%[59 µM],9.2%,17.0%,?
c1ccc(C(c2nnnn2Cc2cccs2)N2CCN(C3CCCC3)CC2)cc1 (centres undefined),-3.1%,44.7µM*,15.7%,-5.5%,-23.5%
CCOc1ccc(C(=O)Nc2ccc(N3CCN(C(C)=O)CC3)cc2)cc1[N+](=O)[O-],?,?,-13.6%,3.6%,-27.2%
Cc1nc2c3ccccc3nc(NNC(=O)CCC(=O)N3CCN(c4cccc(Cl)c4)CC3)n2n1,11.1%,26.5%[59 µM],72.7%,·,-14.5%
CCOC(=O)c1c(NC(=S)Nc2ccccc2)sc(C)c1C,2.8%,?,-25.1%,1.7%,-5.5%
Cc1ccnc(SCC(=O)c2ccc(Br)s2)n1,-35.4%,17.8µM*,50.0%,79.4µM*,11.1%
CCCCn1c(N)c(-c2nc3ccccc3o2)c2c([N+](=O)[O-])nn(CC)c(=O)c21,7.0%,9.4%[59 µM],27.1%,2.7%,-27.6%
CC(C)(C)c1cc(Br)c(O)c(N=Nc2ccc(S(=O)(=O)N3CCOCC3)cc2)c1,7.94µM*,14.1µM*,?,3.3%,5.62µM*
CCCCCC(=O)N(c1ccc(OCC)cc1)S(=O)(=O)c1ccc2c(c1)n(C)c(=O)n2C,1.1%,-2.4%[59 µM],39.7%,·,-5.7%
CCN(CC)C(=O)c1sc(NC(=S)N2CCN(C(=O)C3CCCO3)CC2)c(C(=O)OC)c1C (centres undefined),2.3%,50.1µM*,26.7%,-16.7%,-16.6%
CS(=O)(=O)c1ccc(N)cc1,7.7%,44.7µM*,42.9%,13.3%,-9.0%
CC(C)CN(CCNC(=O)CCN1N=C(c2ccccc2)CCC1=O)CC(C)C,6.6%,-5.6%[59 µM],-14.3%,·,0.0%
O=c1nc(N/N=C/c2ccccn2)cn[nH]1,2.51µM*,2.6%,58.7%,23.0%,17.8µM*
c1ccc2c(c1)CCC[C@H]2Nc1nc2ccccc2[nH]1,·,1.6%[59 µM],·,·,·
